Values joined by “and” are separate entries in the source; they are usually repeats but may differ in a detail not shown here. Equal values may be shown once. In all, about 5,500 compounds went through this assay and about 2,000 (36%) were called active. Inconclusive results (about 18%) are left out. Rule as the data show it: active = normalized growth mostly below about 0.91 (no sharp cut-off); inconclusive = no clear call, values can overlap the other calls; inactive = mostly above about 0.92. Some of the results follow.
Assay: chemical genetic growth profiling, strain panel (AID 1159580);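 also: tested at 20 µM; growth read once vehicle control cultures reached saturation at 30 °C; 1 = growth at the plate median or of vehicle wells; lower values mean less growth of the strain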
Settings: S. cerevisiae deletion strains, growth OD

Measured: normalized growth

C[N+](C)(C)CCOC(N)=O
inactive: locus YAL013W, strain DEP1, stronger effect = lower value 1.01 | locus YAL021C, strain ccr4, stronger effect = lower value 1.03 | locus YAL026C, strain drs2, stronger effect = lower value 1.01 | locus YAL030W, strain snc1, stronger effect = lower value 1.01 | locus YAL040C, strain CLN3, stronger effect = lower value 1.05 | locus YBL061C, strain skt5, stronger effect = lower value 1.03 | locus YBR009C, strain hhf1, stronger effect = lower value 0.997 | locus YBR021W, strain FUR4, stronger effect = lower value 1.06 | locus YBR023C, strain chs3, stronger effect = lower value 1.02 | locus YBR171W, strain sec66, stronger effect = lower value 1.02 | locus YBR229C, strain ROT2, stronger effect = lower value 1.01 | locus YBR231C, strain swc5, stronger effect = lower value 1.02 | locus YBR279W, strain paf1, stronger effect = lower value 1.01 | locus YCL011C, strain gbp2, stronger effect = lower value 1.01 | locus YCL016C, strain dcc1, stronger effect = lower value 1.03 | locus YCL029C, strain bik1, stronger effect = lower value 0.973 | locus YCL061C, strain MRC1 (second series), stronger effect = lower value 0.987 | locus YCL069W, strain vba3, stronger effect = lower value 1.03 | locus YCR088W, strain abp1, stronger effect = lower value 1.01 | locus YDL005C, strain med2, stronger effect = lower value 1.03 | locus YDL035C, strain GPR1, stronger effect = lower value 1.04 | locus YDL040C, strain nat1, stronger effect = lower value 1.02 | locus YDL074C, strain BRE1, stronger effect = lower value 0.995 | locus YDL101C, strain DUN1, stronger effect = lower value 0.986 | locus YDL185W, strain tfp1, stronger effect = lower value 0.953 | locus YDL192W, strain arf1, stronger effect = lower value 0.976 | locus YDR001C, strain nth1, stronger effect = lower value 1.02 | locus YDR069C, strain doa4, stronger effect = lower value 1.01 | locus YDR101C, strain arx1, stronger effect = lower value 1 | locus YDR137W, strain rgp1, stronger effect = lower value 1.04 | locus YDR150W, strain NUM1, stronger effect = lower value 1.01 | locus YDR159W, strain sac3, stronger effect = lower value 1.02 | locus YDR162C, strain NBP2, stronger effect = lower value 1.03 | locus YDR195W, strain ref2 1.06 | locus YDR297W, strain sur2, stronger effect = lower value 1.02 | locus YDR318W, strain mcm21, stronger effect = lower value 0.987 | locus YDR334W, strain swr1, stronger effect = lower value 1.02 | locus YDR335W, strain msn5, stronger effect = lower value 1.03 | locus YDR388W, stronger effect = lower value 0.984 | locus YDR392W, strain spt3, stronger effect = lower value 1.02 | locus YDR502C, strain sam2, stronger effect = lower value 0.99 | locus YEL003W, strain gim4, stronger effect = lower value 1.02 | locus YEL037C, strain rad23, stronger effect = lower value 1.02 | locus YEL061C, strain CIN8 (second series), stronger effect = lower value 1.01 | locus YEL061C, strain CIN8, stronger effect = lower value 1 | locus YER002W, strain NOP16, stronger effect = lower value 0.986 | locus YER015W, strain faa2, stronger effect = lower value 1.03 | locus YER016W, strain bim1, stronger effect = lower value 1.01 | locus YER110C, stronger effect = lower value 0.944 | locus YER111C, strain swi4, stronger effect = lower value 1.03 | locus YER155C, strain BEM2 (second series), stronger effect = lower value 1.03 | locus YER155C, strain BEM2, stronger effect = lower value 0.991 | locus YER167W, strain BCK2, stronger effect = lower value 1.01 | locus YFR010W, strain ubp6, stronger effect = lower value 1.02 | locus YGL078C, strain dbp3, stronger effect = lower value 0.986 | locus YGL086W, strain mad1, stronger effect = lower value 1 | locus YGL167C, strain pmr1, stronger effect = lower value 1.03 | locus YGL173C, strain kem1, stronger effect = lower value 1.02 | locus YGL227W, strain vid30, stronger effect = lower value 1.01 | locus YGL240W, strain doc1, stronger effect = lower value 1.02 | locus YGL248W, strain PDE1, stronger effect = lower value 1.01 | locus YGL253W, strain hxk2, stronger effect = lower value 1.02 | locus YGR078C, strain PAC10, stronger effect = lower value 0.992 and 0.993 | locus YGR135W, strain pre9, stronger effect = lower value 0.978 | locus YGR252W, strain gcn5, stronger effect = lower value 1.07 | locus YHR013C, strain ard1, stronger effect = lower value 1.04 | locus YHR027C, strain rpn1, stronger effect = lower value 1.01 | locus YHR030C, strain SLT2, stronger effect = lower value 1.01 and 0.989 | locus YHR079C, strain IRE1 (second series), stronger effect = lower value 0.962 | locus YHR079C, strain IRE1, stronger effect = lower value 0.998 | locus YHR094C, strain hxt1, stronger effect = lower value 0.976 | locus YHR129C, strain ARP1, stronger effect = lower value 1 | locus YHR142W, strain chs7, stronger effect = lower value 1.02 | locus YHR200W, strain rpn10, stronger effect = lower value 0.979 | locus YIL066C, strain RNR3, stronger effect = lower value 1.02 | locus YIL073C, strain SPO22, stronger effect = lower value 0.927 | locus YIL125W, strain kgd1, stronger effect = lower value 0.986 | locus YIR030C, strain dcg1, stronger effect = lower value 0.959 | locus YJL092W, strain hpr5, stronger effect = lower value 1.01 | locus YJL095W, strain BCK1 (second series), stronger effect = lower value 1.03 | locus YJL095W, strain BCK1, stronger effect = lower value 0.981 and 0.988 | locus YJL115W, strain asf1, stronger effect = lower value 1.02 | locus YJL129C, strain trk1, stronger effect = lower value 1.02 | locus YJL134W, strain LCB3, stronger effect = lower value 1 | locus YJL164C, strain tpk1, stronger effect = lower value 1.01 | locus YJL166W, strain qcr8, stronger effect = lower value 0.992 | locus YJL168C, strain set2, stronger effect = lower value 0.986 | locus YJL187C, strain SWE1 (second series), stronger effect = lower value 0.986 | locus YJL187C, strain SWE1, stronger effect = lower value 1.02 | locus YJR043C, strain POL32, stronger effect = lower value 1.05 | locus YJR066W, strain TOR1, stronger effect = lower value 0.999 | locus YJR075W, strain HOC1, stronger effect = lower value 0.989 | locus YKL009W, strain mrt4, stronger effect = lower value 0.957
